Data published in paper PMC11062922 (Nature Chemical Biology, 2023).
Where two headings read alike, the source gives them in different places.

What was measured:
Parameters in all cases: species or system human, MV4-11 + K-562 + COLO205 + SK-N-BE2 + OVCAR-8
EPHB6 = conditions: read-out: apparent Kd, n = 1
PIM1 = conditions: read-out: apparent Kd, compound concentrations: 100 nM and 1000 nM (sheet 'Samples'), n = 1
PAK4 = conditions: compound concentrations:0.3nM, 1nM, 3nM, 10nM, 30nM, 100nM, 300nM, 1000nM,R2:0.96781137417830099,slope:0.58987671625518001,EC50 Standard Error, by the legend:Standard error of the EC50 estimation as provided by the drc package.
PKN3 = conditions: compound concentrations:0.3nM, 1nM, 3nM, 10nM, 30nM, 100nM, 300nM, by the legend:Standard error of the EC50 estimation as provided by the drc package.; for Kd: read-out: apparent Kd
AKT1 = conditions: read-out: apparent Kd, compound concentrations: 100 nM and 1000 nM (sheet 'Samples'), n = 1
MAPK11 = conditions: read-out: apparent Kd, compound concentrations: 100 nM and 1000 nM (sheet 'Samples'), n = 1
PRKDC = conditions: read-out: apparent Kd, n = 1
TAOK1 = conditions: read-out: apparent Kd, n = 1
CSNK1G1 = conditions: read-out: apparent Kd; compound concentrations: 100 nM and 1000 nM (sheet 'Samples'), CATDS: 5.3431605837735603E-3; n = 1
DCTPP1 = conditions: read-out: apparent Kd; compound concentrations: 100 nM and 1000 nM (sheet 'Samples'), CATDS: 4.22997641527893E-3; n = 1
IRAK1 = conditions: read-out: apparent Kd; compound concentrations: 100 nM and 1000 nM (sheet 'Samples'), CATDS: 3.5689080514204499E-3; n = 1
MAP2K5 = conditions: read-out: apparent Kd; compound concentrations: 100 nM and 1000 nM (sheet 'Samples'), CATDS: 4.1093022417344298E-3; n = 1
MERTK = conditions: read-out: apparent Kd; compound concentrations: 100 nM and 1000 nM (sheet 'Samples'), CATDS: 9.2588510560485896E-3; n = 1
NQO1 = conditions: read-out: apparent Kd; compound concentrations: 100 nM and 1000 nM (sheet 'Samples'), CATDS: 3.59016343581718E-3; n = 1
PI4KA = conditions: read-out: apparent Kd; compound concentrations: 100 nM and 1000 nM (sheet 'Samples'), CATDS: 7.2985744477334297E-3; n = 1
PRKCI = conditions: read-out: apparent Kd; compound concentrations: 100 nM and 1000 nM (sheet 'Samples'), CATDS: 3.8239218597995801E-3; n = 1
RPS6KA5 = conditions: read-out: apparent Kd; compound concentrations: 100 nM and 1000 nM (sheet 'Samples'), CATDS: 4.7822949231481997E-3; n = 1
SYK = conditions: read-out: apparent Kd; compound concentrations: 100 nM and 1000 nM (sheet 'Samples'), CATDS: 5.7016392995471003E-3; n = 1
[1] = 1000nM,R2:0.99888452271644701,slope:1.2700915856501001,EC50 Standard Error
[2] = 1000nM,R2:0.95736535454590599,slope:1.35169947345033,EC50 Standard Error
[3] = compound concentrations:100 nM and 1000 nM (sheet 'Samples')
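Wherever EC50 is given: competition pulldown with Kinobeads ε in cell lysates, inhibitor preincubated 45 min at 4 °C, bound kinases quantified by LC–MS/MS against DMSO control.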
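Wherever Kd is given: competition pulldown with Kinobeads ε in cell lysates, inhibitor preincubated 45 min at 4 °C, bound kinases quantified by LC–MS/MS against DMSO control.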

O=C1N=C(NCCc2ccc(Cl)cc2)S/C1=C\c1ccc2ncccc2c1 [RO4498479-000]
potency estimated from few doses (EPHB6; compound concentrations: 100 nM and 1000 nM (sheet 'Samples'), CATDS: 6.9765900844718596E-3): 1660 nM | potency estimated from few doses (PIM1; CATDS: 9.1477666322176705E-3): 691 nM

CCn1c(-c2nonc2N)nc2c(C#CC(C)(C)O)nc(OCCN)cc21.CCn1c(-c2nonc2N)nc2c(C#CC(C)(C)O)nc(OCCN)cc21.Cl.Cl [GSK902056A]
EC50 (PAK4): 5300 nM | Kd (PAK4; read-out: apparent Kd): 4860 nM | EC50 (PKN3; [1]): 10.2 nM | Kd (PKN3; [1]): 10.2 nM

Cl.NCc1ccc(-c2nc(-c3ccc(Cl)c(O)c3)c(-c3ccncc3)[nH]2)cc1 [SB-476429-A]
EC50 (PKN3; [2]): 38.4 nM | Kd (PKN3; [2]): 38.4 nM

CCn1c(-c2nonc2N)nc2c(-c3ccccc3)ncc(OCCCN)c21.CCn1c(-c2nonc2N)nc2c(-c3ccccc3)ncc(OCCCN)c21.O=C(O)C(F)(F)F.O=C(O)C(F)(F)F [GSK260205A]
potency estimated from few doses (AKT1; CATDS: 6.9127027959846404E-2): 157 nM

COc1cccc2c(-c3ccncc3)c(-c3ccc(F)cc3)nn12 [GW468513X]
potency estimated from few doses (MAPK11; CATDS: 3.7828559303077401E-2): 1640 nM

CN1C[C@@H]2Cn3c(c(C4=C(c5cn(C)c6ccccc56)C(=O)NC4=O)c4ccccc43)C[C@H]2C1.Cl [RO0320234-001]
potency estimated from few doses (EPHB6; [3]): 1960 nM | potency estimated from few doses (PRKDC; [3]): 859 nM | potency estimated from few doses (TAOK1; [3]): 1350 nM

Cn1ncc2c(N)ncnc21 [SKF-18267]
potency estimated from few doses (AKT1; CATDS: 4.8125130234568303E-3): 879 nM | potency estimated from few doses (CSNK1G1): 716 nM | potency estimated from few doses (DCTPP1): 1170 nM | potency estimated from few doses (EPHB6; compound concentrations: 100 nM and 1000 nM (sheet 'Samples'), CATDS: 4.7916385769682596E-3): 887 nM | potency estimated from few doses (IRAK1): 1830 nM | potency estimated from few doses (MAP2K5): 1250 nM | potency estimated from few doses (MAPK11; CATDS: 4.4454363185357799E-3): 1040 nM | potency estimated from few doses (MERTK): 294 nM | potency estimated from few doses (NQO1): 1800 nM | potency estimated from few doses (PI4KA): 420 nM | potency estimated from few doses (PIM1; CATDS: 7.3887725324269602E-3): 412 nM | potency estimated from few doses (PRKCI): 1500 nM | potency estimated from few doses (PRKDC; compound concentrations: 100 nM and 1000 nM (sheet 'Samples'), CATDS: 6.2124168993476997E-3): 547 nM | potency estimated from few doses (RPS6KA5): 891 nM | potency estimated from few doses (SYK): 635 nM | potency estimated from few doses (TAOK1; compound concentrations: 100 nM and 1000 nM (sheet 'Samples'), CATDS: 4.9523162341794302E-3): 830 nM
